According to PubChem BioAssay:

How the values were obtained:
[1] = system: Botulinum neurotoxin type F light chain protease (Clostridium botulinum); assay: Clostridium botulinum type F light chain protease inhibitors, microsphere substrate cleavage, validation (AID 588459); settings: multiplex microsphere protease substrate cleavage assay, flow cytometry; at 10 µM; active compounds read high
[2] = biological target: Botulinum neurotoxin type A (Clostridium botulinum) (UniProt P0DPI0); assay: BoNT/A light chain protease inhibitors, biochemical, multiplex microsphere flow cytometry, validation set (AID 588460); settings: at 10 µM, active compounds read high
Botulinum neurotoxin type A (Clostridium botulinum), sequence (P0DPI0 whole entry, looked up): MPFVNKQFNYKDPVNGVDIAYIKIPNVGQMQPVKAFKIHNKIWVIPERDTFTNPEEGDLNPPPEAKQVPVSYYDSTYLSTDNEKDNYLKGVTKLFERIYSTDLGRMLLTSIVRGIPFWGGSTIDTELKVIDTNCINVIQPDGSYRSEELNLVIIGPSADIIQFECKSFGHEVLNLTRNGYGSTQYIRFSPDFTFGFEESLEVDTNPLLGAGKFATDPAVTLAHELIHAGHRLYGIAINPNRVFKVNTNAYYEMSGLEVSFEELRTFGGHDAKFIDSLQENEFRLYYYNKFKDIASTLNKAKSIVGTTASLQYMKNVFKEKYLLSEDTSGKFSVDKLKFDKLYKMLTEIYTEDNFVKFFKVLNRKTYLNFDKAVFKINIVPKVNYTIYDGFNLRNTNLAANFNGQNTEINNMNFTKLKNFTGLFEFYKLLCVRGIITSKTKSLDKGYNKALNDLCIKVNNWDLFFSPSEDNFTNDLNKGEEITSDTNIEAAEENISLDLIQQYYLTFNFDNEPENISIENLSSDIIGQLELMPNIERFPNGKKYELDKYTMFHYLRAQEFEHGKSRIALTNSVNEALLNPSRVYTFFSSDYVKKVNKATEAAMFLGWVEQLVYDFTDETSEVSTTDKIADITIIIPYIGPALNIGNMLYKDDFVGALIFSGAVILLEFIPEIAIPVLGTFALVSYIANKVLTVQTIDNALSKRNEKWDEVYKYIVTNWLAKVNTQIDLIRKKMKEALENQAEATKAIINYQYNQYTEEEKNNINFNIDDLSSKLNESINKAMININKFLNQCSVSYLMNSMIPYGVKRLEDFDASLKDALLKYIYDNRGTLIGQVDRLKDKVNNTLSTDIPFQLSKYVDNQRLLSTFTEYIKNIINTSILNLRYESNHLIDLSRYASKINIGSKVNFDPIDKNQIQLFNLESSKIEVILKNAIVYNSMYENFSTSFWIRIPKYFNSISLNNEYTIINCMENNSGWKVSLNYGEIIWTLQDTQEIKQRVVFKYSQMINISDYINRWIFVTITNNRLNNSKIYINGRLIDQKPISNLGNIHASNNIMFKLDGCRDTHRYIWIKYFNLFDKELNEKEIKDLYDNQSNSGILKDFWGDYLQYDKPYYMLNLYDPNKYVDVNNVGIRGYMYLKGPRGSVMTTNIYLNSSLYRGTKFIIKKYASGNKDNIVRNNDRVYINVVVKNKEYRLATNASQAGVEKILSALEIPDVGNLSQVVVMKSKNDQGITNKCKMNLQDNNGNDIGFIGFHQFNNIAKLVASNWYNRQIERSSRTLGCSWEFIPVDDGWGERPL

[3] = biological target: Lethal factor (Bacillus anthracis) (UniProt P15917); assay: Bacillus anthracis lethal factor inhibition, microsphere flow cytometry protease assay, validation at 10 µM (AID 588461); settings: multiplex microsphere protease cleavage assay, active compounds read high
Lethal factor (Bacillus anthracis), sequence (P15917 whole entry, looked up): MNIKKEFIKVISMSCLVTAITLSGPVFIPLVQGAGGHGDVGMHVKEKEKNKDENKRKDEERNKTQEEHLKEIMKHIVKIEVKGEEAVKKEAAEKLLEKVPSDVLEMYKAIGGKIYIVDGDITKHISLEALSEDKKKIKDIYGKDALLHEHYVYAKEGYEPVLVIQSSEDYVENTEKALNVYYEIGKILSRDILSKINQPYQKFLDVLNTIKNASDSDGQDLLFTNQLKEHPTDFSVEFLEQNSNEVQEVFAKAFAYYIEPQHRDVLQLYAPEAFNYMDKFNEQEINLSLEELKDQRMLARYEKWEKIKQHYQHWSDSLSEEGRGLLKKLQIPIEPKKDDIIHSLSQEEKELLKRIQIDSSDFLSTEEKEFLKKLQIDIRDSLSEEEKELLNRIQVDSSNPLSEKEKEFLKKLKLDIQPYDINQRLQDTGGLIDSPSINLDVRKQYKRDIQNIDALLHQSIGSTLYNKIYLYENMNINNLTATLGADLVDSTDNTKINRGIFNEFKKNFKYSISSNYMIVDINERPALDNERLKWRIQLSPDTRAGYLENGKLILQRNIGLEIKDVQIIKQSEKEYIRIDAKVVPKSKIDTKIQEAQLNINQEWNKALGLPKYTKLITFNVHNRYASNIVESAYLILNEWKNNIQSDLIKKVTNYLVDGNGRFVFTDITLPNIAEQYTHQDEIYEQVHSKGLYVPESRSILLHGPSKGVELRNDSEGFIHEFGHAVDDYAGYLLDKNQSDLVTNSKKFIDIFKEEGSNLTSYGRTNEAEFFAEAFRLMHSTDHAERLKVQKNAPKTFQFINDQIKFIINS

Measured: inhibition

NS(=O)(=O)c1cc(C2(O)NC(=O)c3ccccc32)ccc1Cl (stereo not drawn)
inactive: [1] -0.2% | [2] -1.6% | [3] -7.1%

CC1(C(=O)O)CCC(C(=O)NC2CCCCCC2)C1(C)C (stereo not drawn)
inactive: [1] -6.8% | [2] -1.2% | [3] -7.7%

CC1(C)CC(=O)C(C2=NC(C)(C)Cc3ccccc32)=C(O)C1
inactive: [1] 0% | [2] 0.9% | [3] -0.4%

COc1ccc(C2C3=C(CC(C)(C)CC3=O)N(C)C3=C2C(=O)CC(C)(C)C3)cc1
inactive: [1] 2% | [2] 0.4% | [3] -5.6%

CCOC(=O)n1c(=O)oc2ccccc21
inactive: [1] 0.5% | [2] 0.5% | [3] -4%

COc1ccc(C(=O)Nc2ncc3c(n2)CC(C)CC3=O)cc1 (stereo not drawn)
inactive: [1] -1.5% | [2] -0.9% | [3] -4.5%

Cc1cc(/C=N/O)c(C)n1-c1ccc(Br)cc1
inactive: [1] 1.9% | [2] 1.1% | [3] 0.9%

CCc1cccc2c3c([nH]c12)C(CC)(CC(=O)O)OCC3 (stereo not drawn)
inactive: [1] -3.9% | [2] -0.3% | [3] -0.8%

CNCCCC12CCC(c3ccccc31)c1ccccc12
inactive: [1] -2% | [2] -2.1% | [3] -5%

Nc1nc(Cl)nc2c1ncn2[C@@H]1O[C@H](CO)[C@@H](O)[C@H]1O
inactive: [1] 3.3% | [2] 0.5% | [3] -6.9%

Nc1ccc(-c2nc3ncccc3o2)c(Cl)c1
inactive: [1] -2.1% | [2] -1.8% | [3] -10.9%
